From PubChem BioAssay (NCI)
Compounds without any hit were thinned out: in the full panel of roughly 79,000, 15% have a hit. Active and inactive are the calls of the source. No stated cut-off is given here; in the data, active means growth inhibition above about 70%; inactive means the rest.

test: NCI Yeast Anticancer Drug Screen. Data for the bub3 strain (AID 167); settings: S. cerevisiae bub3 mutant strain, at 50.0 µM, hits give high values
In short: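 Mutant yeast screening strain plus compound; vehicle-treated cultures serve as the 0% inhibition reference.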

| SMILES | growth inhibition |
| --- | --- |
| C=CCCCCCCCCC(=O)OC1CCCCC1 | 15.4% (inactive) |
| O=C(O)C(Cc1ccccc1)c1ccccc1 (stereo not given) | 9.4% (inactive) |
| COc1cc(CC2c3cc(OC)c(OC)cc3CC[N+]2(C)C)c(Oc2cc(CC3c4cc(OC)c(OC)cc4CC[N+]3(C)C)ccc2OC)cc1OC (stereo not given) | -6.05% (inactive) |
| COC(C)C(NC=O)C(=O)O (stereo not given) | 9.95% (inactive) |
| O=C1c2ccccc2C(=Cc2cccnc2)c2ccccc21 | 55.1% (inactive) |
| CC1(C)OCCS1 | 20.6% (inactive) |
| CC(=O)Oc1nnc(-c2ccccc2)c(-c2ccccc2)n1 | 7.4% (inactive) |
| Clc1ccc(C2=NCCO2)cc1 | 4.85% (inactive) |
| CCCCCC(=O)N1SC(NC(=O)OC)=Nc2ccccc21 | 90.6% (active) |
| O=C1CC2(CCC(O)(c3ccc(Cl)cc3)C(C(=O)c3ccc(Cl)cc3)C2)C(=O)c2ccccc2N1 (stereo not given) | -19.4% (inactive) |
| CC(C)(C)OC(=O)CC1(C)NC(C(=O)O)C(C)(C)S1 (stereo not given) | 14.8% (inactive) |
| CCCCCCC(O)CCCCCC | 21.5% (inactive) |
| CCCCCCCCN(CCCCCCCC)CC(O)c1cc(-c2ccccc2)nc2c(-c3ccccc3)cccc12 (stereo not given) | 26.1% (inactive) |
| CCOC(=O)OCCOCCOC(=O)OCC | -2.65% (inactive) |
| NNC(=O)CSCC(=O)NN | 1.2% (inactive) |
| O=C(O)CCSCCCCCCCCCCCCSCCC(=O)O | -3.65% (inactive) |
| CC(=O)Cc1ccc2[nH]c(C)cc(=O)c2c1 | -7.15% (inactive) |
| O=[N+]([O-])c1cc(S(=O)(=O)O)cc(S(=O)(=O)O)c1O | 16.5% (inactive) |
| CN(C)c1nc2ccccc2[nH]1 | -4.85% (inactive) |
| CCOC(=O)C1CCCCC1C(=O)OCC (stereo not given) | -28.1% (inactive) |

| SMILES | growth inhibition |
| --- | --- |
| CCCCCCCCCCCCOc1ccc(C(C)(C)C)cc1 | -36.8% (inactive) |
| Nc1nc2c(ncn2C2OC(CO)C3OP(=O)(O)OC32)c(=O)[nH]1 (stereo not given) | 0.2% (inactive) |
| COC1CCC(/C(C#N)=C/C2CCC(N(C)C)CC2)CC1 (stereo not given) | 9.85% (inactive) |
| CCCCCCC(=O)c1ccc2ccccc2c1O | 8.8% (inactive) |
| COc1ccc(C(Cl)=C(c2ccc(OCCN(C)C)cc2)c2ccc(OCCN(C)C)cc2)cc1 | 28.4% (inactive) |
| CC1(C)CC(O)=CC(=O)N1 | 10.3% (inactive) |
| [O-]/[N+](=C\c1ccccc1)[C@H](COCc1ccccc1)c1ccccc1 | -2.75% (inactive) |
| O=C1OC([C@H](O)c2cccnc2)c2ccccc21 (stereo not given in full) | -26.1% (inactive) |
| COC(=O)C(=[N+]=[N-])C(=O)c1ccccc1[N+](=O)[O-] | 6.9% (inactive) |
| CN1CCC2(CC1)C(=NC1CCCCC1)NC(=O)N2c1ccccc1 | 6.6% (inactive) |
| O=C(NCc1cccs1)OC1CC2CCC1C2 (stereo not given) | -8% (inactive) |
| COC(=O)c1cc(C)ccc1/C=C1\Cc2c(C)cc(C)cc2C1=O | -46.1% (inactive) |
| Nc1cc([N+](=O)[O-])ccc1N1C(=O)CCCC1=O | 5.85% (inactive) |
| CC(C)(C)NC(NC(C)(C)C)=C(/C=C(/Cl)[N+](=O)[O-])[N+](=O)[O-] | 15.9% (inactive) |
| O=C(NCc1ccc([N+](=O)[O-])cc1)c1ccccc1 | 0.85% (inactive) |
| CC(C)(C)NC(=O)Oc1ccc2ccccc2c1 | 10.3% (inactive) |
| CSc1ccc(NC(=O)Nc2ccccc2C(F)(F)F)cc1 | 34.5% (inactive) |
| O=C(ON=C1c2ccccc2C(Br)C(Br)c2ccccc21)c1cc([N+](=O)[O-])cc([N+](=O)[O-])c1 (stereo not given) | 21.1% (inactive) |
| CNc1nc(=S)nc(-c2ccccc2)s1 | 11.8% (inactive) |
| CCN(CC)CCOc1ccc(Cc2nc3c([nH]2)c(=O)n(C)c(=O)n3C)cc1 | 5.1% (inactive) |
